In PubChem BioAssay (NCATS):
Records with an inconclusive call do not appear. Activity calls are given as the source filed them. Unless noted, calls follow the shape of the dose curve; as a rule, active = well fitted curve in the direction sought with a large enough effect; inconclusive = small, poorly fitted or top-dose-only effect, or another doubt; inactive = no such curve, though single readings can be large; an effect the other way counts as inactive or inconclusive.

Tests used:
[1] = S16 Schwann cell viability assay (CellTiter-Glo assay) (AID 624031); conditions: S16 rat Schwann cells viability, 24 h; series mostly up to 57.5 µM;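 also: native untransfected S16 rat Schwann cells; cellular ATP luminescence as a viability measure; plate controls were DMSO-treated cells for no effect and cell-free wells for full effect; nearly all actives have a fitted effect of over 70% in size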
Outline: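 Concentration-effect curves come from CellTiter-Glo luminescence of S16 rat Schwann cells after 24 h compound exposure. Each reading was normalized to DMSO wells (0%) and wells without cells, and curves were ranked by r2 and response magnitude.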

[2] = S16 Schwann cell PMP22 intronic element firefly luciferase assay (AID 624032); conditions: S16 rat Schwann cells, PMP22 element FLuc, 24 h; series mostly up to 57.5 µM;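 also: plate controls were DMSO for no effect and PTC124 positive control mean for full effect; nearly all actives have a fitted effect of over 30% in size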
Outline: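 Rat S16 Schwann cells stably carrying firefly luciferase driven by a PMP22 intronic element, in 10% FBS, treated 24 h at 37 C. ONE-Glo luminescence normalized to PTC124 control and DMSO (0%); curves classed by r2, magnitude and activity.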

[3] = S16 Schwann cell PMP22 intronic element beta-lactamase assay (AID 624044; calls by dose curve;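 also: 0% = DMSO and -100% = potassium clavulanate positive control; nearly all actives have a fitted effect of over 15% in size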); conditions: S16 rat Schwann cells, PMP22 element beta-lactamase FRET, 24 h; series mostly up to 38.3 µM
Outline: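 Rat S16 Schwann cells with beta-Lac driven by a PMP22 intronic element, compound-treated 24 h at 37 °C. LiveBLAzer FRET B/G read: 460 nm normalized to potassium clavulanate vs DMSO; 535 nm FRET as viability; concentration-effect curves classified.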

CP215 = experiment: qHTS profiling for inhibitors of Plasmodium falciparum proliferation (AID 504749);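 also: 0% = DMSO vehicle and full inhibition = artemisinin control; nearly all actives have a fitted effect of over 60% in size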; conditions: P. falciparum in erythrocytes, SYBR Green DNA, 72 h; series mostly up to 28.7 µM
Outline: (§1)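 P. falciparum-infected erythrocytes (0.3% parasitemia, 2.5% hematocrit) incubated with compound 72 h at 37 C, 5% CO2. Parasite DNA detected by SYBR Green after lysis, overnight at room temperature; normalised to 0.29 uM artemisinin and DMSO.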

CP291 = experiment: as above; conditions: P. falciparum in erythrocytes, SYBR Green DNA, 72 h; series mostly up to 28.7 µM
Outline: as §1

CP297 = experiment: as above; conditions: P. falciparum in erythrocytes, SYBR Green DNA, 72 h; series mostly up to 28.7 µM
Outline: as §1

CP335 = experiment: as above; conditions: P. falciparum in erythrocytes, SYBR Green DNA, 72 h; series mostly up to 28.7 µM
Outline: as §1

GB4 = experiment: as above; conditions: P. falciparum in erythrocytes, SYBR Green DNA, 72 h; series mostly up to 28.7 µM
Outline: as §1

[4] = as above; conditions: P. falciparum in erythrocytes, SYBR Green DNA, 72 h, at 28.7 µM (top of the series)
Outline: as §1

AS120 = experiment: as above; conditions: P. falciparum in erythrocytes, SYBR Green DNA, 72 h; series mostly up to 28.7 µM
Outline: as §1

ATS189 = experiment: as above; conditions: P. falciparum in erythrocytes, SYBR Green DNA, 72 h; series mostly up to 28.7 µM
Outline: as §1

CP237 = experiment: as above; conditions: P. falciparum in erythrocytes, SYBR Green DNA, 72 h; series mostly up to 28.7 µM
Outline: as §1

CP247 = experiment: as above; conditions: P. falciparum in erythrocytes, SYBR Green DNA, 72 h; series mostly up to 28.7 µM
Outline: as §1

CP265 = experiment: as above; conditions: P. falciparum in erythrocytes, SYBR Green DNA, 72 h; series mostly up to 28.7 µM
Outline: as §1

ECU = experiment: as above; conditions: P. falciparum in erythrocytes, SYBR Green DNA, 72 h; series mostly up to 28.7 µM
Outline: as §1

HB3 = experiment: as above; conditions: P. falciparum in erythrocytes, SYBR Green DNA, 72 h; series mostly up to 28.7 µM
Outline: as §1

P93_24 = experiment: as above; conditions: P. falciparum in erythrocytes, SYBR Green DNA, 72 h; series mostly up to 28.7 µM
Outline: as §1

PAD = experiment: as above; conditions: P. falciparum in erythrocytes, SYBR Green DNA, 72 h; series mostly up to 28.7 µM
Outline: as §1

TAB109 = experiment: as above; conditions: P. falciparum in erythrocytes, SYBR Green DNA, 72 h; series mostly up to 28.7 µM
Outline: as §1

W2 = experiment: as above; conditions: P. falciparum in erythrocytes, SYBR Green DNA, 72 h; series mostly up to 28.7 µM
Outline: as §1

C=C1CC[C@H](O)C/C1=C/C=C1\CCC[C@]2(C)[C@@H]([C@H](C)CCCC(C)C)CC[C@@H]12
inactive: Potency [1] | Potency [2] | outcome [3] | Potency (CP215) | Potency (CP291) | Potency (CP297) | Potency (CP335) | Potency (GB4)

Cc1c(C(=O)O)c(O)cc2c1C(=O)c1c(O)c([C@H]3O[C@H](CO)[C@@H](O)[C@H](O)[C@H]3O)c(O)c(O)c1C2=O
inactive: outcome [3] | activity, negative = inhibition ([4]; parasite line A) 5.98% | activity, negative = inhibition ([4]; parasite line B) 13.4% | Potency (AS120) | Potency (ATS189) | Potency (CP215) | Potency (CP237) | Potency (CP247) | Potency (CP265) | Potency (CP291) | Potency (CP297) | Potency (CP335) | Potency (ECU) | Potency (GB4) | Potency (HB3) | Potency (P93_24) | Potency (PAD) | Potency (TAB109) | Potency (W2)
